Screening data deposited in PubChem by National Center for Advancing Translational Sciences (NCATS).
In the library only some 12% were active in any assay of this set; here they are far more common.
HP1b binding inh = HP1-beta chromodomain-methylated histone interaction inhibition | P83916 | AlphaScreen HP1-beta / biotin-H3K9me3 peptide binding | Potency, µM (highest dose often 114 µM), without a hit: top-dose activity change, negative = inhibition, actives largely listed as inhibitors | 0.56% of 390,000 active | AID 540317; further: nearly all actives have a fitted effect of over 70% in size
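AlphaScreen: HP1-beta (50 nM) preformed 30 min with biotin-H3(1-18)K9me3 peptide (50 nM) in PBS pH 7.4, 0.01% Tween-20. Compound added for 30 min at RT, then streptavidin donor/nickel chelate acceptor beads (10 ug/mL) for 30 min.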
L3MBTL1 inh = blocks human L3MBTL1 | AID 485360 | Q9Y468 | AlphaScreen L3MBTL1–H3K9me1 peptide binding | Potency, µM (top dose mostly 57.1 µM), inactives show at the top dose activity, negative = inhibition, actives largely listed as inhibitors | 0.66% of 230,000 active; further: on the % scale 0 is the no-effect control and ±100 the full control effect; nearly all actives have a fitted effect of over 60% in size
Target sequence (Q9Y468 whole entry, looked up): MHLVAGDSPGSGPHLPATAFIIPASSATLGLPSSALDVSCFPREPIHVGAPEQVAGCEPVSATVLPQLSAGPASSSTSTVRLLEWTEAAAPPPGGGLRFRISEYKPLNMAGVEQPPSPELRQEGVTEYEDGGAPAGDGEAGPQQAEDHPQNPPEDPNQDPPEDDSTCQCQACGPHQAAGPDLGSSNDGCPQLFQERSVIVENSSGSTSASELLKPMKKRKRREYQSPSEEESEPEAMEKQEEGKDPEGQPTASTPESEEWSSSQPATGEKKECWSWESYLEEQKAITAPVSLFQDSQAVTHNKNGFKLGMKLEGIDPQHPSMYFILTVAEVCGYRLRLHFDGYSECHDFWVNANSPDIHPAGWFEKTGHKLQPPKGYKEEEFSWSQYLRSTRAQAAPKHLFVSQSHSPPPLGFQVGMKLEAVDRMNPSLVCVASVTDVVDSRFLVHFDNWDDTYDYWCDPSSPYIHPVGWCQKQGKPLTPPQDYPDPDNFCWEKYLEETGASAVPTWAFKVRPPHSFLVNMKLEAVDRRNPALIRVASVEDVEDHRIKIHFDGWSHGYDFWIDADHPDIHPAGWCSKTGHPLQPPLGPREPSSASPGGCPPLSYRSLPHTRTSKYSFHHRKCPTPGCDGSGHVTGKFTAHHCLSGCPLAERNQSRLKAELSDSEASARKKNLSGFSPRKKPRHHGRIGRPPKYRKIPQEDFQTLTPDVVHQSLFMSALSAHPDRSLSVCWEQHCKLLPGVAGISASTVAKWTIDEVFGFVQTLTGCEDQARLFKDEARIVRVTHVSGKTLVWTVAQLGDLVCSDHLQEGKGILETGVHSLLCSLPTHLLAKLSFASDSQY
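AlphaScreen proximity signal between nickel-chelate acceptor and streptavidin donor beads (final 10 ug/mL) reports binding of 50 nM L3MBTL1 to 75 nM biotin-H3 K9me1 peptide; complex incubated with compounds 30 min at room temperature; cefsulodin titration as control.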
JMJD2A Tudor = inhibitors of human JMJD2A Tudor domain. AlphaScreen JMJD2A-Tudor / H3K4me3 peptide binding. 4.4% of 390,000 active. AID 504339. O75164. Potency, µM (doses to about 114 µM), without a hit: at the top dose activity change, negative = inhibition, usual class: inhibitors; further: on the % scale 0 is the no-effect control and ±100 the full control effect; nearly all actives have a fitted effect of over 50% in size
G9a block = blocks human histone lysine methyltransferase G9a | G9a H3K9 monomethylation, AlphaScreen, 2 h | 8.8% of 350,000 active | Potency, µM (top dose mostly 102 µM), without a hit: top-dose activity, negative = inhibition, most hits filed as inhibitors; further: on the % scale 0 is the no-effect control and ±100 the full control effect; nearly all actives have a fitted effect of over 75% in size
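Compounds were preincubated with 20 nM G9a for 15 min, after which biotinylated H3K9 peptide (500 nM) and SAM (20 uM) started a 2 h room-temperature reaction. Monomethylated product was quantified by antibody-based AlphaScreen chemiluminescence.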
BAZ2B inh = inhibitors of human BAZ2B bromodomain | AlphaScreen BAZ2B-H3K14Ac peptide displacement | 4.4% of 360,000 active | Q9UIF8 | Potency, µM (top dose mostly 114 µM), for inactives: at the top dose activity change, negative = inhibition, usual class: inhibitors | AID 504333; further: on the % scale 0 is the no-effect control and ±100 the full control effect; nearly all actives have a fitted effect of over 60% in size
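Protein-peptide AlphaScreen: BAZ2B 50 nM, b-H3K14Ac 50 nM, 1x PBS pH 7.4 + 0.01% Tween-20. Preincubation 30 min RT; cpd 30 min RT (top 110 uM); beads 20 min RT, light-protected.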
Sfp inh = blocks B. subtilis Sfp PPTase activity. Q9F4F7. Biochemical Sfp PPTase activity, qHTS. Potency, µM, inactives show largest response in the series, negative = inhibition, hits mostly inhibitors. 3.5% of 310,000 active. AID 1490;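 further: the enzyme is Sfp with the accession as filed and its product quenches rhodamine fluorescence; 0% = enzyme reaction without inhibitor and -100% = no enzyme wells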
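Fluorescence-quenching assay with 15 nM Sfp, 5 uM rhodamine-CoA and 12.5 uM BHQ-2-labelled ybbR peptide in pH 7.6 Hepes/MgCl2 buffer. Enzyme was pre-incubated with compound for 15 min at room temperature. Rate was taken from the 30-min fluorescence change (525/598 nm).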
An asterisk follows results filed as active; ? = inconclusive; nt = no result given; [ ] = remark or other dose. The call rests on the fitted dose curve; in most records, active means well fitted curve in the direction sought with a large enough effect; inconclusive means small, poorly fitted or top-dose-only effect, or another doubt; inactive means no such curve, though single readings can be large; an effect the other way counts as inactive or inconclusive. Potency means the concentration at half of the fitted maximal effect.

SMILES	HP1b binding inh	L3MBTL1 inh	JMJD2A Tudor	G9a block	BAZ2B inh	Sfp inh
CN(C)c1cccc2c1c(NC(=O)Nc1ccccc1)nn2C	10%	-18%	?	35µM*	-33%	-3%
COc1ccccc1NC(=S)N1CCn2cccc2C1c1cccnc1 (configuration not stated)	0%	nt	-22%	56µM*	-33%	8%
CSc1nnc(C)c(/C=C/NOCc2ccc(Cl)cc2)n1	-18%	-1%	?	13µM*	?	14%
COc1ccc(-c2csc(NC(=O)CN3C(=O)NC4(CCCC4)C3=O)n2)cc1OC	-2%	-8%	-21%	56µM*	-22%	nt
Cc1cccc(NC(=O)Cn2cc(C(=O)C3CCCCC3)c3ccccc32)c1	59%	nt	4%	44%[59 µM]	33%	nt
Cc1ccc(-c2ccccc2NC(=O)C2C3C=CC(C3)C2C(=O)O)o1 (configuration not stated)	-7%	-4%	-31%	?	56µM*	25µM*
CN(C(=O)COC(=O)COc1ccc2ccccc2c1)c1c(N)n(Cc2ccccc2)c(=O)[nH]c1=O	22%	-4%	-19%	-37%[12.7 µM]	5%	nt
Cn1c(O)c(N=NC(=O)Cc2c[nH]c3ccccc23)c2ccccc21	-11%	nt	?	nt	nt	nt
O=C(/C=C/c1ccccc1)Nc1cc(-c2nc3ccccc3o2)ccc1Cl	21%	nt	-22%	-47%[59 µM]	4%	nt
CC12CCC=CC1C(c1ccc(C(F)(F)F)cc1)N(Cc1ccccc1)C2=O (configuration not stated)	54%	nt	-10%	nt	nt	11%
CC(CCc1ccccc1)NC(=O)CN1CCSc2ccccc21 (configuration not stated)	79µM*	nt	56µM*	32µM*	?	?
CCc1ccc(OCC(=O)Nc2cc(-c3ccc(C)cc3)no2)cc1	42%	nt	-20%	-22%[59 µM]	-5%	nt
CC(C)CN(CC(C)C)C(=O)c1cccc(S(=O)(=O)N2CCc3ccccc32)c1	-17%	5%	45µM*	79µM*	-15%	6%
COc1ccc(-c2cn3cccnc3n2)cc1NC(=O)c1c(F)cccc1F	27%[57 µM]	nt	-2%	-4%[59 µM]	3%	nt
CC(C)c1ccc2oc(-c3ccc(Cl)c(NC(=O)c4cccs4)c3)nc2c1	14%	nt	-9%	5%[59 µM]	-12%	nt
Cc1coc2c(C)c3oc(=O)c(CCC(=O)NCCC(=O)O)c(C)c3cc12	5%	nt	?	5%	50µM*	-3%
Cn1cnnc1SCC(=O)N1N=C(c2ccc(Cl)cc2)CC1c1ccco1 (configuration not stated)	18%	-28%	-22%	?	?	50µM*
Cc1cc(Cl)ccc1NC(=O)CCN1C(=O)NC(C)(C)C1=O	34%	7%	7%	-13%[2.33 µM]	7%	nt
Nc1c(C(=O)Nc2ccc(Cl)cc2)sc2nc(N3CCOCC3)c3c(c12)CCCC3	13%	nt	-19%	22µM*	-13%	-10%
Cc1nnc(SCC(=O)c2ccc([N+](=O)[O-])cc2)s1	20%	-9%	-33%	-18%[59 µM]	-17%	50µM*
O=C1C2CC=C(Cl)CC2C(=O)N1CN(Cc1ccco1)CN1C(=O)C2CC=C(Cl)CC2C1=O (configuration not stated)	32%	?	-25%	50µM*	50µM*	-6%
CSc1ccc(CCNC(=O)c2ccc(-n3c(C)cc4c3CCCC4)cc2)cc1	27%	nt	-26%	-3%[59 µM]	-15%	nt
COc1ccc(NC2c3ccccc3C(=O)N2Cc2ccccc2Cl)cc1OC (configuration not stated)	?	-11%	-18%[11.4 µM]	50µM*	?	-7%
CCN(CC)C(=O)Cn1c(=O)n(-c2ccc(Cl)cc2)c(=O)c2c3c(sc21)CCCCC3	23%	nt	-9%	8%[59 µM]	-2%	nt
C=CCNC(=O)COC(=O)c1ccc(Cl)c(S(=O)(=O)N(Cc2ccccc2)c2ccccc2)c1	35%	-1%	-23%	32µM*	3%	4%
SMILES	HP1b binding inh	L3MBTL1 inh	JMJD2A Tudor	G9a block	BAZ2B inh	Sfp inh
Cc1ccccc1N1C(=O)CC(Sc2nnc(-c3ccccc3)o2)C1=O (configuration not stated)	-2%	2%	-6%	7.9µM*	-5%	10µM*
CC1(C)OC(=O)N(c2ccccc2)C12C=Cc1cc(Br)ccc1O2 (configuration not stated)	24%	nt	-16%	-6%[12.7 µM]	4%	-6%
Cc1cccc(-c2nn3c(=O)cc(CN4CCN(S(=O)(=O)c5ccc(Cl)cc5)CC4)nc3s2)c1	15%[57 µM]	nt	-17%	-6%[59 µM]	4%	nt
CCOC(=O)c1cc(C)n(CC2CCC(C(=O)Nc3ccc(OC)cc3)CC2)c1C (configuration not stated)	50%	nt	-4%	-1%[59 µM]	-20%	nt
Cc1ccc(N2CC(NC(=O)c3ccc4c(c3)OCO4)CC2=O)cc1 (configuration not stated)	-5%	nt	-14%	10%[59 µM]	0%	nt
Cc1[nH]ccc(=O)c1Oc1ncc(C(F)(F)F)cc1Cl	21%	11%	-15%	56µM*	-10%	12%
CCc1ccc(CN2CCc3nc(N4CCN(c5ccccc5F)CC4)ncc3C2)cc1	52%	nt	-15%	-5%[12.7 µM]	-21%	nt
OC(C#CCN1CCCC1)(c1ccccc1)c1cccnc1 (configuration not stated)	4%	nt	28µM*	8.9µM*	79µM*	?
O=C(Nc1ccc(Cl)cc1)[C@@H]1[C@@H]2C(=O)N(c3cccc(F)c3)C(=O)[C@@H]2[C@H]2C=CC=NN21	-11%	-10%	?	8.9µM*	-28%	-3%
CN(C)CC(C)(C)CNC(=O)C1CCN(CCCc2ccccc2)CC1	-15%	8%	56µM*	?	-10%	1%
O=C(c1cnc(N2CCOCC2)c2ccccc12)N1CCN(c2ccc(F)cc2)CC1	22%[57 µM]	nt	-4%	7%[59 µM]	-12%	nt
Cc1cc(=O)[nH]c(SCc2cn3ccccc3n2)n1	32%	15%	-7%	50µM*	-18%	-13%
O=C(NCc1cccnc1)c1ccc(NC(=O)c2ccc(Br)cc2)cc1	35%	nt	-33%	45µM*	-13%	-18%
COc1ccc(NC(=O)CCNC(=O)C2CCN(S(=O)(=O)c3ccc(OC)cc3)CC2)cc1	23%	nt	-19%	4%	-12%	12%
CC(Oc1ccc(Cl)cc1)C(=O)Nc1ccccc1N1CCOCC1 (configuration not stated)	63%	5%	20%	nt	nt	nt
